PI5P4K alpha inh – inhibitors of human PI5P4K alpha; P48426; PI5P4Kalpha enzyme, ADP-Glo luminescence, 60 min; active compounds read low; max response, %; 330,000 tested, 1.2% active; AID 652105; active means max response of -50% or lower; inconclusive means between -30% and -50%; inactive means -30% or higher; further: value at the top dose of about 77 µM
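Single end-point luminescence (ADP-Glo) quantified ADP from PI5P4Kalpha turnover; ATP 5 microM final, 1 h at RT, 0.1% CHAPS and 0.28 mM EGTA in HEPES pH 7.4.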
Pin1 inhibitor – blocks the human prolyl isomerase Pin1. Q13526. Pin1 FP peptide displacement, HiFluor488, 10 min. Potency, µM (doses to about 115 µM), hits mostly inhibitors. 390,000 tested, 0.009% active. AID 504891; active means well fitted inhibition curve with a large enough effect in the polarisation, with a control signal flat, not every such curve was filed as active; inconclusive means small, poorly fitted or top-dose-only effect, or effect the other way, or a change in a side signal; inactive means no such curve, though single readings can be large or run the other way; the % refers to the polarisation
Target sequence (Q13526 whole entry, looked up): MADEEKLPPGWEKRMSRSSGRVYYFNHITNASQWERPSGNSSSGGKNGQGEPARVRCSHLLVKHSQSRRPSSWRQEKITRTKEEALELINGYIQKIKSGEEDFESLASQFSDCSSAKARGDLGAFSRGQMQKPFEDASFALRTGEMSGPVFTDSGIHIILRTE
GoLoco inh red – blocks human Gai1 binding to RGS12 GoLoco peptide, red readout; P63096; Gai1:RGS12 GoLoco peptide FP, rhodamine, 10 min; Potency, µM (series often up to 61.6 µM), hits mostly inhibitors; 230,000 tested, 0.44% active; AID 880; active means well fitted inhibition curve with a large enough effect, not every such curve was filed as active; inactive means no such curve, though single readings can be large or run the other way; further: nearly all actives have a fitted effect of over 30% in size
PGK inhibitor – T. brucei PGK inhibition. PGK/GAPDH coupled, Kinase-Glo luminescence, 60 min. AID 602233. P07378. Potency, µM (top dose mostly 57.5 µM), usual class: inhibitors. 380,000 tested, 0.043% active; further: nearly all actives have a fitted effect of over 60% in size
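Luminescent ATP detection (Kinase-Glo Plus) follows a 60-minute room-temperature incubation, with wells lacking PGK as controls. Buffer: 100 mM TEA (pH 7.6), 5 mM MgCl2, 0.01% Tween-20. Coupling enzyme GAPDH (100 nM final) supplies unstable 1,3-BPG in-well.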
KAT2A inh – inhibitors of human GCN5L2 histone acetyltransferase | GCN5L2 HAT assay, ThioGlo1 CoA-SH fluorescence | Potency, µM (titrated, usually from 58.9 µM), hits mostly inhibitors | 390,000 tested, 0.21% active
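Preincubate 20nM GCN5L2 with compound 15 min, RT → add 50uM ThioGlo1 + 75uM H3(1-25) + 70uM acetyl-CoA → read fluorescence 0 and 20 min. Primary qHTS; fluorescent artifacts likely.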
PI4K2A inh – blocks human PI4K2A kinase activity | purified PI4K2A, ADP-Glo luminescence, 1 h; active compounds read low | activity change, negative = inhibition, % at 76.9 µM | 420,000 tested, 0.13% active; in the data active means activity change below about -50%; inconclusive means mostly about -30% to -49%
Target sequence (Q9BTU6 whole entry, looked up): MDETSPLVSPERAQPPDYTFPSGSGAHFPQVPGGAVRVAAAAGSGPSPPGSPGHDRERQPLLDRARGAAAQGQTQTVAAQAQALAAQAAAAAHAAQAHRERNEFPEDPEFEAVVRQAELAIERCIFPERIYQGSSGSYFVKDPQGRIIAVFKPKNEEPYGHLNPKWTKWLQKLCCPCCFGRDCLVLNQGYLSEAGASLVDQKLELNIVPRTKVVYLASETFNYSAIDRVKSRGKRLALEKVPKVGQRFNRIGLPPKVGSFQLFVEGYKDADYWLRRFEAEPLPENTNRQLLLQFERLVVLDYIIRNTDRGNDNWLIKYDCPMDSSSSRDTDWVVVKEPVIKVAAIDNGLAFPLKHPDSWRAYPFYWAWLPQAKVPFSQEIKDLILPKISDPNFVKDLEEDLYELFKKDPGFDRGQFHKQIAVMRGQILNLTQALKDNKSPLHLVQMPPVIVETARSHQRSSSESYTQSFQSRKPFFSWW
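In this quantitative HTS, ADP production by PI4K2A was quantified luminescently after 1 h at ambient temperature; 100 microM adenosine served as plate-quality control.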
Large screens that a line does not name were inactive. Rows were chosen to be rich in hits. Some 1.2% of all compounds tested hit in one or more screens of this group. Unless noted, the call rests on the fitted dose curve; in most records, active means well fitted curve in the direction sought with a large enough effect; inconclusive means small, poorly fitted or top-dose-only effect, or another doubt; inactive means no such curve, though single readings can be large; an effect the other way counts as inactive or inconclusive.

CC(c1ccccc1)C1OCC(C[N+]2(C)CCCCC2)O1 (stereo unspecified)	GoLoco inh red 10µM
CCCc1cc(=O)oc2c(CN3CCCC3)c(O)ccc12	KAT2A inh inconclusive
C#CCOCCOCCOCCNc1nc(N2CCN(C(=O)CCCCCCCCCCNC(=O)[C@H](CCCCN)n3cc(C)nn3)CC2)nc(N2CCN(C(=O)CCCCCCCCCCNC(=O)[C@H](CCCCN)n3cc(CCCC(=O)O)nn3)CC2)n1	PI5P4K alpha inh -54 (no result: GoLoco inh red)
N#Cc1c(N2CCCC(O)C2)nc(N)c2c(N)nc3c(c12)CC(=O)N3C12CC3CC(CC(C3)C1)C2 (stereo unspecified)	PI4K2A inh inconclusive (no result: PI5P4K alpha inh)
COC(=O)c1ccc([C@H]2Nc3ccc(S(=O)(=O)Nc4ccc(C)cc4)cc3[C@H]3C=CC[C@H]32)cc1	none (no result: PI5P4K alpha inh, GoLoco inh red)
COC(=O)c1ccc(-c2nc3ccc(C)cc3o2)cc1	none
C#CCOCCOCCOCCNc1nc(N2CCN(C(=O)[C@H](Cc3cc4ccccc4[nH]3)n3cc([C@@H](N)C(C)CC)nn3)CC2)nc(N2CCN(C(=O)[C@H](CCCCN)n3cc([C@@H](N)CO)nn3)CC2)n1 (stereo partly specified)	none (no result: PI5P4K alpha inh, Pin1 inhibitor, PGK inhibitor, PI4K2A inh)
CCN1CCN(C(=O)Cn2ncc3c([nH]c4ccc(C)cc43)c2=O)CC1	none (no result: GoLoco inh red)
Cc1cc(C)c2c(=O)[nH]c(SCc3ccccc3)nc2n1	none
CCCCNC(=O)COC(=O)c1c2c(nc3ccccc13)/C(=C/c1cccs1)CC2	PI5P4K alpha inh inconclusive, Pin1 inhibitor inconclusive
Cc1cc(-c2csc(NCc3ccccc3)n2)c(C)n1C	PI5P4K alpha inh -55, Pin1 inhibitor inconclusive, PI4K2A inh inconclusive
Cc1cc(NCCCCCCCNc2cc(C)nc3cc([N+](=O)[O-])ccc23)c2ccc([N+](=O)[O-])cc2n1	PI5P4K alpha inh -61, Pin1 inhibitor inconclusive (no result: GoLoco inh red, KAT2A inh)
CC(C)CCNC(=O)CSc1c2c(nc3ccc(Cl)cc13)CCCC2	none (no result: PI5P4K alpha inh, GoLoco inh red)
Cc1cccc(OCC(=O)Nc2ccc(C(=O)Nc3ccccc3C(=O)O)cc2)c1	PI5P4K alpha inh -52 (no result: Pin1 inhibitor, GoLoco inh red, KAT2A inh)
CN(C)/C=C1\C(=O)N(c2ccc([N+](=O)[O-])cc2)N=C1c1ccccc1	PI4K2A inh -50.7
CS(=O)(=O)C1=NSC2=NC(=O)/C(=C\c3cccn3-c3ccccc3Cl)C(=N)N21	PI5P4K alpha inh -94.7, KAT2A inh inconclusive
COCCCNc1cc(C)nc2ccccc12	none
c1ccc(-c2ccc(-c3nc(-c4ccccn4)no3)cc2)cc1	PI4K2A inh -94 (no result: PI5P4K alpha inh, PGK inhibitor)
O=C(N1CCOCC1)N1CCN(c2ccccc2F)CC1	PI4K2A inh -62
CS(=O)(=O)C1=NSC2=NC(=O)/C(=C\c3ccc(OS(=O)(=O)c4ccccc4)cc3)C(=N)N21	PI5P4K alpha inh -62.5, KAT2A inh inconclusive (no result: GoLoco inh red)
C[C@H](NCCc1ccc(O)cc1)[C@@H](O)c1ccc(O)cc1	none (no result: PI5P4K alpha inh, Pin1 inhibitor, PGK inhibitor, PI4K2A inh)
CC(=O)Nc1ccc(CNc2ncnc3ccc(-c4c(C)noc4C)cc23)cc1	KAT2A inh inconclusive (no result: PI5P4K alpha inh, GoLoco inh red)
Oc1cc2c(cc1O)C1c3ccc(O)c(O)c3OCC1(O)C2 (stereo unspecified)	PI5P4K alpha inh -74, Pin1 inhibitor inconclusive, GoLoco inh red 7.9µM, PGK inhibitor inconclusive, KAT2A inh inconclusive
COc1ccc(C(=O)CCC(=O)Nc2ccc(OC)c(Cl)c2)cc1	Pin1 inhibitor inconclusive (no result: PI5P4K alpha inh, GoLoco inh red)
COc1ccc2ccc3c(c2c1)N=C[C@]1(O3)N(C)c2ccccc2C1(C)C	PI5P4K alpha inh inconclusive, KAT2A inh inconclusive, PI4K2A inh -68.1
O=C(O)c1ccccc1NS(=O)(=O)c1ccc(N/N=C/c2ccc(O)c(O)c2)c([N+](=O)[O-])c1	PI5P4K alpha inh -96, PGK inhibitor 35µM (no result: Pin1 inhibitor, GoLoco inh red, KAT2A inh)
Oc1nc(Nc2ccc(Cl)cc2Cl)sc1/C=C1\C=Nc2ccccc21	PI5P4K alpha inh -56.5
Cc1ccc(OCC(=O)c2cc(C)c(C)cc2C)c([N+](=O)[O-])n1	none
Cc1ccc(NC(=S)NCCN(C2CCCCC2)C2CCCC2)cc1C	none
O=[N+]([O-])c1ccc(Cl)cc1NCCCN1CCOCC1	none (no result: PGK inhibitor)
COc1cc(/C=C2/C(=N)N3C(=NC2=O)SN=C3S(C)(=O)=O)ccc1OS(=O)(=O)c1ccc(C)cc1	PI5P4K alpha inh -79.1, KAT2A inh inconclusive (no result: GoLoco inh red)
C[C@H](CO)N1C[C@H](C)[C@@H](CN(C)S(=O)(=O)c2ccc(F)cc2)Oc2c(NS(=O)(=O)c3ccccc3)cccc2C1=O	none (no result: GoLoco inh red)
OCCNc1nc(Nc2ccccc2O)nc(N2CCCC2)n1	none (no result: PI5P4K alpha inh, GoLoco inh red, KAT2A inh)
C#CCOCCOCCOCCNc1nc(N2CCN(C(=O)[C@H](CCCCN)n3cc([C@@H](N)C(C)CC)nn3)CC2)nc(N2CCN(C(=O)[C@H](Cc3cc4ccccc4[nH]3)n3cc([C@@H](N)CC(C)C)nn3)CC2)n1 (stereo partly specified)	PI5P4K alpha inh -57

From PubChem
